Bioassay records (PubChem BioAssay)
In the library only some 0.93% were active in any assay of this set; here they are far more common.
RPL19A-GFP yeast: modulators of TOR pathway RPL19A-GFP in S. cerevisiae. S. cerevisiae RPL19A-GFP strain, flow cytometry, 3 h; stronger effect = lower value. percent response vs DMSO, % at 10 µM. actives 0.3% (n = 330,000). AID 2025;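 active means percent response vs DMSO below 50%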;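 further: median channel GFP fluorescence of the barcoded RPL19A-GFP strain; ratio of sample median GFP to plate DMSO average so 100% = DMSO; lower means less RPL19A-GFP as with rapamycin TOR inhibition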
CIT2 TOR yeast: modulators of TOR pathway CIT2-GFP in S. cerevisiae; S. cerevisiae CIT2-GFP strain, flow cytometry, 3 h; 100 means same as DMSO wells; GFP response vs DMSO, % at 10 µM; actives 0.065% (n = 320,000); AID 2029;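 active means GFP response relative to DMSO above a set limit, near the screen mean plus 3 SD, cut at about 150% in these data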;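 further: ratio of well median GFP fluorescence to mean of DMSO wells on the plate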
LAP4-GFP MLPCN: yeast TOR pathway LAP4-GFP modulation; S. cerevisiae LAP4-GFP multiplex, flow cytometry GFP, 3 h; median GFP as percent of DMSO wells; GFP response vs DMSO, % at 10 µM; actives 0.34% (n = 320,000); AID 2023;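 active means GFP response vs DMSO above a set limit, about the screen mean plus 3 SD, cut at about 150% in these data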
MEP2 TOR yeast: modulators of TOR pathway MEP2-GFP in S. cerevisiae. actives 0.51% (n = 330,000). S. cerevisiae MEP2-GFP strain, flow cytometry GFP, 3 h; 100% = DMSO control level. GFP response vs DMSO, % at 10 µM;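 active means GFP response versus DMSO above a set limit, roughly screen mean plus 3 SD, cut at about 180% in these data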;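 further: median GFP fluorescence of the barcode-gated MEP2-GFP cells per well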
AGP1 TOR yeast: yeast TOR pathway AGP1-GFP modulation | actives 0.02% (n = 320,000) | S. cerevisiae AGP1-GFP multiplex flow cytometry, 3 h; GFP as percent of DMSO wells | GFP response vs DMSO, % at 10 µM;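 active means GFP response relative to DMSO above a set limit, near screen average plus 3 SD, cut at about 150% in these data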;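 further: median GFP channel fluorescence of the gated AGP1 strain per well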
LAP4-GFP pick2: reconfirmed LAP4-GFP TOR pathway modulator in yeast; shares compounds with LAP4-GFP MLPCN; S. cerevisiae LAP4-GFP strain, flow cytometry GFP, 3 h; GFP response vs DMSO, % at 10 µM; actives 20% (n = 590); AID 2621;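 active means GFP signal as percent of the solvent control above about 150%, meaning raised reporter expression, limit read from the data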;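 further: ratio of well median GFP fluorescence to plate DMSO mean so 100% = DMSO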
MEP2 cherry2: yeast MEP2-GFP modulation, second cherry pick; shares compounds with LAP4-GFP MLPCN; S. cerevisiae MEP2-GFP strain, flow cytometry GFP, 3 h; GFP response vs DMSO, % at 10 µM; actives 10% (n = 590); AID 2622;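 active means GFP signal above 150% of the solvent control wells, that is a rise of more than half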;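 further: median channel GFP fluorescence of all gated yeast cells per well; ratio of median GFP to plate DMSO average so 100% = DMSO level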
RPL19A-GFP pick2: second confirmation of modulators of TOR reporter RPL19A-GFP in yeast; AID 2623; S. cerevisiae RPL19A-GFP strain, flow cytometry GFP, 3 h; stronger effect = lower value; 100% means same as DMSO wells; shares compounds with LAP4-GFP MLPCN; actives 3% (n = 590); GFP response vs DMSO, % at 10 µM;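 active means under 65% GFP response relative to DMSO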;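 further: median GFP channel fluorescence per well over the all cells gate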
CIT2 GFP CP2: reconfirmed modulator of CIT2-GFP TOR reporter in yeast | shares compounds with LAP4-GFP MLPCN | actives 8% (n = 590) | S. cerevisiae CIT2-GFP strain, flow cytometry GFP, 3 h; DMSO control wells read 100% | GFP response vs DMSO, % at 10 µM | AID 2624;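 active means GFP response vs DMSO above about 150%, limit read from the data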;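 further: median green fluorescence per well over all gated yeast cells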
AGP1-GFP pick2: reconfirmed modulator of AGP1-GFP TOR reporter in yeast; percent response vs DMSO, % at 10 µM; S. cerevisiae AGP1-GFP strain, flow cytometry GFP, 3 h; shares compounds with LAP4-GFP MLPCN; 590 tested, under 10 active; AID 2643;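 active means over 150 percent of DMSO response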;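 further: median GFP channel fluorescence over all cells without mother daughter split; sample median GFP divided by mean DMSO control so 100% equals DMSO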
s288c autofluor: yeast s288c autofluorescence artifact, counter-screen; shares compounds with LAP4-GFP MLPCN; S. cerevisiae s288c, 520 nm autofluorescence, flow cytometry, 3 h; stronger effect = higher value; zero means same as solvent-only cells; fluorescence change (kMESF span) at 33 µM; 610 tested, under 10 active;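 active means fluorescence span over the dose series, or activity score, above about 33, limit read from the data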
s288c autofl DR: TOR screen hit shows autofluorescence in yeast s288c. 110 tested, under 10 active. S. cerevisiae s288c parental, compound autofluorescence, flow cytometry, 3 h. AID 488829. shares compounds with LAP4-GFP MLPCN. fluorescence change (span) at 33 µM;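 active means fluorescence change span, or the activity score built from it, above 25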
TORC1 bypass gr: wildtype yeast growth loss with TORC1 bypass cells unaffected; 120 tested, under 10 active; shares compounds with LAP4-GFP MLPCN; AID 504456; S. cerevisiae BY4741 spot growth rating, 48-72 h; stronger effect = lower value; growth rating (0-3) at 30 µM;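 active means growth rating at most 1 for wild type yeast while the TORC1 bypass strain still grows fully, rated 3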
Numbers without * were called inactive; u = inconclusive; x = no result given; + = active, no number.

SMILES | RPL19A-GFP yeast | CIT2 TOR yeast | LAP4-GFP MLPCN | MEP2 TOR yeast | AGP1 TOR yeast | s288c autofluor | others
O=C(c1ccc(=O)[nH]c1)N1CCN(S(=O)(=O)c2ccc3ccccc3c2)CC1 | 101 | 99 | 106 | 97 | 100 | x
Cn1ncc2c(O/N=C(\N)c3ccc(C(C)(C)C)cc3)ncnc21 | 66 | 118 | 188* | 91 | 64 | 1.8
CCCCc1ccc(/C=C2/C(=O)ON=C2c2ccccc2)s1 | 100 | 97 | 104 | 108 | 99 | 0 | LAP4-GFP pick2=104;MEP2 cherry2=108;RPL19A-GFP pick2=98;CIT2 GFP CP2=102;AGP1-GFP pick2=104
Cc1noc(C)c1C(=O)Nc1ccc(N(C)C)cc1 | 94 | 162* | 85 | 99 | 102 | x | LAP4-GFP pick2=100;MEP2 cherry2=100;RPL19A-GFP pick2=100;CIT2 GFP CP2=102;AGP1-GFP pick2=103
CC(=O)NN1C(=O)/C(=C\c2ccc(Br)o2)SC1=S | 102 | 122 | 107 | 136 | 96 | x
O=C(Cn1ccc(NC(=O)OCc2ccccc2)nc1=O)NCCCn1ccnc1 | 95 | 95 | 91 | 97 | 99 | x
COC(=O)Cn1cc(/C=C/c2cc[n+](C)cc2)c2ccccc21 | 100 | 112 | 109 | 114 | 106 | x
COc1cc(N=c2ssnc2Cl)cc(OC)c1 | 91 | 74 | 151* | 90 | 84 | 1 | LAP4-GFP pick2=114;MEP2 cherry2=110;RPL19A-GFP pick2=93;CIT2 GFP CP2=121;AGP1-GFP pick2=96
CCn1cc(C(=O)Nc2ccc(OC)c(S(=O)(=O)N3CCCCC3)c2)c(=O)c2ccc(C)nc21 | 107 | 138 | 158* | 175* | 113 | x | LAP4-GFP pick2=96;MEP2 cherry2=102;RPL19A-GFP pick2=102;CIT2 GFP CP2=97;AGP1-GFP pick2=103
Cc1cccc(-n2ccc(=O)c(C(=O)Nc3ccc(S(=O)(=O)N4CCOCC4)cc3)n2)c1 | 101 | 97 | 93 | 101 | 100 | x
CN(C)c1ccc(/C=C/c2cc[n+](C)cc2)cc1 | 116 | 182* | 199* | 249* | 123 | 11
Cc1ccc(NCN2C(=O)C3C4C=CC(C4)C3C2=O)cc1 (stereo unspecified) | 74 | 125 | 210* | 165 | 142 | x
Nc1cc(Nc2cccc(F)c2)nc(NCc2ccccc2)n1 | x | x | x | x | x | x | s288c autofl DR=0.42;TORC1 bypass gr=3
CCN(CC)C(=O)Oc1ccnc2cc(Cl)ccc12 | 97 | 96 | 109 | 123 | 124 | 0.1 | LAP4-GFP pick2=100;MEP2 cherry2=198*;RPL19A-GFP pick2=105;CIT2 GFP CP2=90;AGP1-GFP pick2=148;s288c autofl DR=0.08;TORC1 bypass gr=3
NC(=O)c1ccccc1N | 103 | 100 | 104 | 100 | 97 | x
C=CCOc1ccccc1C(=O)/C=C1/C(=O)Nc2ccccc21 | 101 | 84 | 132 | 91 | 91 | -0.4
CC1CCc2c(sc3ncnc(SCC(=O)N(C)C4CCS(=O)(=O)C4)c23)C1 (stereo unspecified) | 95 | 92 | 101 | 95 | 93 | x
CCOc1ccc(C(Nc2cccnc2)c2cc(Cl)c3cccnc3c2O)cc1 (stereo unspecified) | 70 | 70 | 224* | 93 | 75 | 1.3
CCCn1c(C)cc(C(=O)CN2C(=O)c3ccccc3C2=O)c1C | 61 | 93 | 100 | 135 | 96 | x | LAP4-GFP pick2=96;MEP2 cherry2=103;RPL19A-GFP pick2=100;CIT2 GFP CP2=99;AGP1-GFP pick2=99
O=C(O)c1ccc(COc2ccccc2C=C2C(=O)c3ccccc3C2=O)cc1 | 102 | 90 | 104 | 101 | 93 | 0 | LAP4-GFP pick2=110;MEP2 cherry2=110;RPL19A-GFP pick2=101;CIT2 GFP CP2=108;AGP1-GFP pick2=97
CNc1nc(N)c([N+](=O)[O-])c(Nc2ccccc2OC)n1 | 97 | 114 | 125 | 103 | 104 | x | s288c autofl DR=0.42;TORC1 bypass gr=3
C=C1CCN(Cc2ccccc2)S(=O)(=O)c2ccccc21 | 98 | 85 | 163* | 92 | 85 | x | LAP4-GFP pick2=99;MEP2 cherry2=100;RPL19A-GFP pick2=99;CIT2 GFP CP2=93;AGP1-GFP pick2=95
N#Cc1nccnc1S(=O)(=O)c1cccs1 | 67 | 67 | 251* | 77 | 86 | 0.61
COc1ccccc1NC(=O)CC(=O)c1ccccc1 | 104 | 100 | 103 | 116 | 92 | x | LAP4-GFP pick2=101;MEP2 cherry2=101;RPL19A-GFP pick2=97;CIT2 GFP CP2=106;AGP1-GFP pick2=91
COc1ccc(S(=O)(=O)Nc2cccc3c2O[C@H](CN(C)C(=O)NC2CCCCC2)[C@@H](C)CN([C@H](C)CO)C3=O)cc1 | 104 | 98 | 104 | 101 | 107 | x
SMILES | RPL19A-GFP yeast | CIT2 TOR yeast | LAP4-GFP MLPCN | MEP2 TOR yeast | AGP1 TOR yeast | s288c autofluor | others
CCc1cccc2c(C(=O)CSc3nnc(C4CC4)o3)c[nH]c12 | 102 | 95 | 123 | 107 | 115 | x
O=C(CCNS(=O)(=O)c1ccccc1)N1CCC(Cc2ccccc2)CC1 | 102 | 99 | 95 | 101 | 96 | x
O=C(O)C1CC=CCC1C(=O)N1CCN(c2nc(-c3ccccc3)c3ccccc3n2)CC1 (stereo unspecified) | 101 | u | 90 | 92 | 17 | x
Cc1ccc(/C=C2/SC(=S)N(C3CCCCC3)C2=O)o1 | 93 | 88 | 158* | 92 | 81 | 0.2
Cc1ccc2nc(Cl)c3nnnn3c2c1 | 56 | 66 | 298* | 98 | 85 | 3.1 | s288c autofl DR=1.1;TORC1 bypass gr=0
O=C(CSc1nc(=O)n(Cc2ccccn2)c2c1CCC2)Nc1ccc(F)cc1F | 97 | 91 | 117 | 103 | 113 | x
CC1=CN2C(=N)/C(=C/c3ccc([N+](=O)[O-])o3)C(=O)N=C2S1 | 226 | 62 | 863* | + | 138 | x | LAP4-GFP pick2=+;MEP2 cherry2=+;RPL19A-GFP pick2=718;CIT2 GFP CP2=+;AGP1-GFP pick2=243*
O=c1oc(Cl)c(Cl)c2ccccc12 | 99 | 78 | 191* | 102 | 82 | x | LAP4-GFP pick2=120;MEP2 cherry2=106;RPL19A-GFP pick2=103;CIT2 GFP CP2=103;AGP1-GFP pick2=101
Cc1ccc(N/N=C2\CS(=O)(=O)N(C)c3ccsc32)cc1 | 101 | 92 | 117 | 97 | 97 | x
CCCC(=O)N/C(N)=N/c1nc2ccccc2o1 | 86 | 78 | 116 | 97 | 88 | x
CCCCCCSc1ccc(-c2nc3ccccn3c2NCCCC)cc1 | 99 | 88 | 161* | 104 | 92 | x | LAP4-GFP pick2=125;MEP2 cherry2=108;RPL19A-GFP pick2=97;CIT2 GFP CP2=101;AGP1-GFP pick2=94
